Screening results deposited in PubChem by several laboratories.
TWEAK-Fn14 inh – inhibitors of TWEAK-Fn14 signaling, primary screen, luciferase reporter cells, uHTS. TWEAK-stimulated Fn14 reporter cells, luciferase luminescence, 8 h. inhibition, % at 10 µM. hit rate 2% among 360,000. AID 1159606, 2016; in the data active = inhibition above about 50%
TROY signal inh – inhibitors of TROY-driven NF-kB signaling, primary screen, Q293 LMP1-TROYcd cells, NF-kB luciferase, uHTS; hit rate 0.98% among 360,000; Q293 LMP1-TROYcd NF-kB luciferase reporter, 4 h; inhibition, % at 10 µM;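 active = compounds whose plate-normalised and pattern-corrected inhibition of the luciferase reporter signal at the single screening dose is 50% or more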
EWS-Fli block – EWS/Fli-driven NR0B1 reporter inhibitors, primary screen, A673 cells, NR0B1 luciferase, luminescence, MLPCN library; AID 651661, 2012; hit rate 0.67% among 350,000; inhibition, % at 12.6 µM; viability-normalised;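 active = mean inhibition of at least 50% after viability correction, with every replicate also passing that limit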;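 also: firefly luciferase signal divided by Alamar Blue viability fluorescence both relative to DMSO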
CF NFkB inh – inhibitors of PAF-induced NF-kB signaling, primary screen, cell-based, GFP fluorescence, uHTS. KKLEB NF-kB-GFP reporter, GFP fluorescence overnight. inhibition, % at 5 µM. hit rate 0.86% among 360,000;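 active = at least 50% inhibition at 5 µM, scaled per plate between neutral and stimulator controls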;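 also: PAF is a Pseudomonas aeruginosa culture filtrate used as stimulus; plate controls were PAF-stimulated DMSO wells for no effect and unstimulated DMSO wells for full effect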
KKLEB cytotox – cytotoxicity in KKLEB CF airway cells, primary screen, cytotoxicity control for CF NF-kB inhibitor project, cell-based, uHTS, fluorescence assay plates | KKLEB CF airway cells viability, ATPlite luminescence, overnight; hits give low values; cells stimulated with P. aeruginosa culture filtrate | activity change (cytotoxicity), % at 5 µM | hit rate 0.36% among 360,000 | AID 602141, 2011;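 active = corrected activity change at or below -50% at 5 µM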
LGR2 inh – inhibitors of bursicon-induced LGR2 CRE-luciferase signal, primary screen, cell-based, HEK293, CRE-luciferase reporter, bursicon stimulation; Drosophila bursicon receptor LGR2 (rickets); hit rate 0.35% among 380,000; bursicon-stimulated, 4 h; inhibition, % at 9.99 µM;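 active = drop in luminescence signal, shown as inhibition above about 50% in the replicate tests, limit read from the data, passing the limit was not always enough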;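 also: agonist challenge used bursicon conditioned medium at about half maximal strength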
* marks the source's active call; other numbers are inactive results; ? = inconclusive; . = no result shown; ! = not active in a repeat. In the library only some 2.6% were active in any assay of this set; here they are far more common.

SMILES	TWEAK-Fn14 inh	TROY signal inh	EWS-Fli block	CF NFkB inh	KKLEB cytotox	LGR2 inh
NCCCn1c(C(=O)c2cc(Cl)c(N)c(Cl)c2)c2ccc([N+](=O)[O-])cc2[n+]1[O-]	-37	-32	55*	-1	-4	18
COc1ccc(S(=O)(=O)Nc2cc3c(cc2C(C)=O)OCO3)cc1	2	1	55*	16	-5	-4
CN(C)CCCN(C(=O)c1ccc([N+](=O)[O-])s1)c1nc2cc3c(cc2s1)OCCO3	40	-3	.	-5	24	6
Cc1noc(C)c1NC(=O)N(C)C[C@@H]1Oc2ccc(NS(C)(=O)=O)cc2C(=O)N([C@H](C)CO)C[C@H]1C	.	.	-6	.	.	4
Cc1oc(-c2ccccc2)nc1CSc1nc2c(c(=O)[nH]1)CCC2	1	44	6	30	-15	0
O=C(/C=C/c1cccc([N+](=O)[O-])c1)NCc1ccc2c(c1)OCO2	-13	13	.	-4	-1	-28
CN(C)c1cc(NC(=O)CNC(C)(C)C)c2ccccc2n1	51*	-2	1	-25	9	0
Cc1ccc2oc(-c3ccco3)nc2c1	13	-30	.	-4	1	.
COc1ccc(NC(=O)Nc2ccc3c(c2)C(=O)N([C@H](C)CO)C[C@@H](C)[C@H](CN(C)CC2CCCCC2)O3)cc1	.	.	0	.	.	2
S=C(Nc1ccc(N2CCOCC2)cc1)Nc1ccc2snnc2c1	73*	76*	-9	-5	6	-26
CCc1ccccc1NC(=O)COc1ccc2c(=O)c(Oc3cc(C)ccc3C)coc2c1	5	56*	6	1	5	10
COC(=O)c1ccc(NCc2cc(O)ccc2O)cc1O	83*	-9	57*	29	-10	42
O=C(Nc1ccn(Cc2ccc(Cl)cc2)n1)c1ccccc1	-7	-68	-65	-9	-5	-69
COc1cc([N+](=O)[O-])ccc1N/C=C/C(=O)c1cccs1	42	16	.	-50	-58*	.
Cc1cc(/C=C2\SC(=S)N(C)C2=O)c(C)n1-c1cccc(O)c1	92*	10	37	21	-14	-63
Cc1c(Cl)sn(-c2ccc(Cl)cc2)c1=O	-8	-9	65*	79*	-90*	43
Cc1cccc(NC(=O)c2cc3ccccc3oc2=O)c1	53*	24	-25	-15	4	-1
CC(C)Oc1cccc(C(=O)NC(=S)Nc2ccccc2)c1	59*	67*	.	4	13	-44
C[C@H]1CN([C@@H](C)CO)C(=O)c2cc(NS(=O)(=O)c3cccs3)ccc2O[C@H]1CN(C)Cc1ccc(C(=O)Nc2ccccc2N)cc1	.	.	-10	.	.	1
O=S(=O)(Nc1ccc(O)c2ccccc12)c1ccc(F)cc1	28	31	-20	84*	0	7
Cc1ccc(S(=O)(=O)N(C)C[C@@H]2OCCCC[C@@H](C)Oc3ccc(NC(=O)Nc4ccc5c(c4)OCO5)cc3C(=O)N([C@@H](C)CO)C[C@H]2C)cc1	.	.	7	.	.	9
COc1ccc(N/C=C/C(=O)c2ccccc2)cc1	90*	40	39	-18	-54*	65*
CCCOc1ccc(C(=O)Nc2ccc(Cl)cn2)cc1	57*	10	.	-11	-2	15
Cc1ccc(-c2nc3ccccc3[nH]2)cc1NC(=S)NC(=O)c1ccccc1Br	67*	36	.	-3	-4	.
C=CCc1c(OC(C)=O)c2ccccc2n(C)c1=O	55*	14	2	12	8	14
SMILES	TWEAK-Fn14 inh	TROY signal inh	EWS-Fli block	CF NFkB inh	KKLEB cytotox	LGR2 inh
Cc1cc(/C=C(\C#N)C(=O)Nc2ccccc2)c(C)n1-c1cccnc1	-8	-21	-70	14	-4	-78
O=C(NC(=S)/C(=C1\CCCCCN1)[N+](=O)[O-])c1ccccc1	99*	87*	.	-10	-25	.
CN(C)c1ccc(/C=C2\SC(=O)N(CCc3nnc(N)s3)C2=O)cc1	94*	77*	82*	-20	-45	89*
COc1cccc(COC(=O)c2cc(S(=O)(=O)N3CCOCC3)ccc2Cl)c1OC	85*	9	9	-24	8	8
CNc1cccnc1C=NNC(N)=S	-8	2	20	-17	-4	28
CCN(C[C@H]1N[C@@H](CO)[C@@H]1c1ccc(-c2cccc(C#N)c2)cc1)C(=O)COC	.	.	10	.	.	-11
Nc1c(C(=O)NC2CC2)sc2nc3c(c(-c4ccco4)c12)CC/C3=C/c1ccco1	83*	8	.	-8	-3	.
c1ccc(-c2cc(CN3[C@@H]4CNC[C@H]3C4c3ccc(-c4ccncc4)cc3)no2)cc1 (stereo not given in full)	.	.	-2	.	.	-7
Cc1noc(C)c1NC(=O)Nc1cccc2c1O[C@H](CN(C)Cc1ccc(C(=O)O)cc1)[C@@H](C)CN([C@@H](C)CO)C2=O	.	.	-1	.	.	21
C[C@@H]1CC2[C@@H]3CC[C@H]4CC(=O)CC[C@]4(C)C3=CC[C@]2(C)[C@@]1(O)C(=O)CO (stereo not given in full)	0	-10	5	-15	1	13
COc1ccc(CN(C)C[C@@H]2OCCCC[C@@H](C)Oc3ccc(NC(=O)Nc4c(C)noc4C)cc3C(=O)N([C@@H](C)CO)C[C@@H]2C)cc1	.	.	-4	.	.	3
COc1ccc(C)c2sc(=NC(=O)c3ccc(C(C)=O)cc3)n(C)c12	40	51*	-31	-11	2	-84
CN(CCO)c1cc(Sc2nc3ccccc3s2)c2nonc2c1[N+](=O)[O-]	-12	0	53*	18	-4	-24
CCCCCCCCCCOC(=O)Cn1c(COc2ccc(Cl)cc2)[n+](C)c2ccccc21	19	43	35	12	1	8
N#Cc1cc2c(nc1SCC(=O)N1CCOCC1)CCCCC2	95*	81*	.	-9	5	.
CCOc1ccc(-c2ccc(SCC)nn2)cc1	64*	-8	-4	-2	-22	59*
Cc1ccc(S(=O)(=O)Nc2ccc3c(c2)CC(=O)N([C@@H](C)CO)C[C@H](C)[C@H](CN(C)S(=O)(=O)c2ccc(C)cc2)O3)cc1	.	.	8	.	.	16
O=C1N(c2ccccc2)C[C@@H]2C[C@@H](c3cccs3)N3CCC[C@@]123	26	1	2	-3	13	?
C/C=C/c1ccc([C@@H]2[C@H](CO)N(CCC(F)(F)F)C23CN(C(=O)CN(C)C)C3)cc1	.	.	3	.	.	-2
CNC[C@@H]1Oc2ccc(NS(C)(=O)=O)cc2CC(=O)N([C@H](C)CO)C[C@@H]1C	.	.	-5	.	.	10
